This passage reports composite z-score and z-score results from PubChem BioAssay.

Assay [1] concerns Wnt5a (protein binding on small-molecule microarray). Kind of assay: small molecules binding Wnt5a protein – biophysical, small-molecule microarray, 635/667 nm fluorescence, primary screen (AID 1142).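 Note: fluorescence read at 667 nm with signal to noise per printed feature.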 Particulars: 635 nm fluorescence, higher = more signal.
Assay [2] is described as follows: ATP-based viability of Huh7 replicon cells – cell-based, CellTiter-Glo luminescence, basal, 48 h, cytotoxicity control for HCV replication inhibitor project, primary screen (AID 1143).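 Note: Huh7 hepatoma cells carrying a hepatitis C replication reporter with no stimulus; test concentration not given here.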 Particulars: higher = more signal, called active from +8 up or from −8 down.
Assay [3] in a line: basal CRE-LacZ reporter activity in PC12 – cell-based, unstimulated, primary screen (AID 1145). Particulars: no forskolin, luminescence, 4.5 h, higher = more signal, called active from +8 up or from −8 down.
A short description of assay [4]: forskolin-driven CRE-LacZ activity in PC12 – cell-based, CRE-LacZ reporter, forskolin-stimulated, primary screen (AID 1146).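 Note: PC12 cells with 6xCRE LacZ reporter stimulated by forskolin 10 µM; beta-galactosidase reporter signal reflecting CREB driven transcription.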 Particulars: luminescence, 4.5 h, higher = more signal, called active from +8 up or from −8 down.
Assay [5] concerns the target Streptavidin (Streptomyces avidinii) (UniProt P22629). Description: compounds binding control protein streptavidin – biophysical, small-molecule microarray, 635/667 nm fluorescence, artefact control for SMM compound annotation, primary screen (AID 1147).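 Note: signal reflects streptavidin binding to arrayed compounds as a control protein.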 Particulars: higher = more signal.
Assay [6] is described as follows: probe aInhba binding on compound microarray – biochemical, small-molecule microarray, 635/667 nm fluorescence, primary screen (AID 1148).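 Note: score merges 667nm spot fluorescence with signal-to-noise for antibody binding to printed compounds.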 Particulars: higher = more signal.
Assay [7] has as its target Torsin-1A (Homo sapiens) (UniProt O14656). Kind of assay: TOR1A wild-type binding on microarray – cell lysate, small-molecule microarray, lysate, 635/667 nm, primary screen (AID 1149). Particulars: COS7 hTOR1A-WT lysate, 635 nm fluorescence, higher = more signal.
Assay [8] shares this target. Description: torsin A mutant lysate binding on microarrays – cell lysate, small-molecule microarray, COS7 lysate, 635/667 nm fluorescence, primary screen (AID 1150).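 Note: score pools 667 nm emission and signal to noise measuring lysate protein binding.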 Particulars: COS7 hTOR1A mutant lysate, 635 nm fluorescence, higher = more signal.
Assay [9] concerns Sonic hedgehog protein (Shh). Description: Sonic hedgehog microarray binding compounds – biochemical, small-molecule microarray, 635/667 nm fluorescence, primary screen (AID 1151).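 Note: Shh protein binding to compounds spotted on small-molecule microarray slides; score combines spot fluorescence intensity with signal-to-noise across triplicate slides.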 Particulars: 635 nm fluorescence, higher = more signal.
Assay [10] can be described thus: optical density shifts of acrAB sulA E. coli – strain DRC41, OD650, 48 h, E. coli filamentation inducer project, primary screen (AID 1152).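 Note: E. coli MC1000 strain DRC41 lacking acrAB efflux pump and sulA.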 Particulars: higher = more signal, called active from +8 up or from −8 down.
A short description of assay [11]: probe aLefty1 binding on compound microarray – biochemical, small-molecule microarray, 635/667 nm fluorescence, primary screen (AID 1153).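 Note: score merges spot fluorescence with signal-to-noise ratio from the scanned slide images.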 Particulars: higher = more signal.
Assay [12] in a line: plasmodial surface anion channel blockers, osmotic lysis – cell-based, P. falciparum Indochina, OD700, 1 h, primary screen (AID 1154). Particulars: P. falciparum Indochina infected RBC osmotic lysis, higher = more signal, called active from +8 up or from −8 down.
Assay [13] in a line: plasmodial surface anion channel blockers, osmotic lysis – cell-based, P. falciparum Indochina, OD700, 2 h, primary screen (AID 1155).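 Note: lysis reports solute entry through the parasite surface anion channel PSAC.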 Particulars: P. falciparum Indochina infected erythrocytes, higher = more signal, called active from +8 up or from −8 down.
Assay [14] is described as follows: changes in parasitized red cell lysis, either direction – P. falciparum Indochina, OD700, 3 h, PSAC antagonist project, primary screen (AID 1156). Particulars: P. falciparum-infected erythrocytes, osmotic lysis, higher = more signal, called active from +8 up or from −8 down.
Assay [15] can be described thus: plasmodial surface anion channel blockers, osmotic lysis – cell-based, P. falciparum Indochina, OD700, 18 h, primary screen (AID 1157). Particulars: P. falciparum Indochina infected erythrocytes, osmotic lysis OD700, 18 h; higher = more signal, called active from +8 up or from −8 down.
Assay [16] can be described thus: S6 kinase pathway phospho-S6 level changes – cell-based, A549, cytoblot, luminescence, serum-stimulated, primary screen (AID 1158).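 Note: serum-stimulated A549 lung adenocarcinoma cells; signal is phosphorylated S6 detected by cytoblot immunostaining with HRP secondary.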 Particulars: 5 h, higher = more signal.
The target in assay [17] is NADPH oxidase 2 (Homo sapiens) (UniProt P04839). Description: compounds shifting NOX2 Amplex Red fluorescence – cell-based, HEK293-NOX2, PMA-stimulated, NOX inhibitor project, primary screen (AID 1159). Note: test concentration not given here. Particulars: 45 min, higher = more signal, called active from +8 up or from −8 down.
In assay [18] the target is NADPH oxidase 4 (Homo sapiens) (UniProt Q9NPH5). Description: compounds shifting NOX4 Amplex Red fluorescence – cell-based, HEK293-NOX4, tetracycline-induced, NOX inhibitor project, primary screen (AID 1160). Particulars: HEK293-NOX4, Amplex Red H2O2 fluorescence, 45 min; higher = more signal, called active from +8 up or from −8 down.
The target in assay [19] is NADPH oxidase 5 (Homo sapiens) (UniProt Q96PH1). Description: compounds shifting NOX5 Amplex Red fluorescence – cell-based, HEK293-NOX5, NOX inhibitor project, primary screen (AID 1161). Particulars: HEK293-NOX5, ionomycin, 45 min, higher = more signal.
Assay [20] can be described thus: compound effects on lung adenocarcinoma cell viability – A549, calcein-AM fluorescence, 48 h, basal, profiling panel (AID 1162). Note: test concentration not given here. Particulars: higher = more signal.

The source made the active and inactive calls.

NADPH oxidase 2 (Homo sapiens), sequence (P04839 whole entry, looked up): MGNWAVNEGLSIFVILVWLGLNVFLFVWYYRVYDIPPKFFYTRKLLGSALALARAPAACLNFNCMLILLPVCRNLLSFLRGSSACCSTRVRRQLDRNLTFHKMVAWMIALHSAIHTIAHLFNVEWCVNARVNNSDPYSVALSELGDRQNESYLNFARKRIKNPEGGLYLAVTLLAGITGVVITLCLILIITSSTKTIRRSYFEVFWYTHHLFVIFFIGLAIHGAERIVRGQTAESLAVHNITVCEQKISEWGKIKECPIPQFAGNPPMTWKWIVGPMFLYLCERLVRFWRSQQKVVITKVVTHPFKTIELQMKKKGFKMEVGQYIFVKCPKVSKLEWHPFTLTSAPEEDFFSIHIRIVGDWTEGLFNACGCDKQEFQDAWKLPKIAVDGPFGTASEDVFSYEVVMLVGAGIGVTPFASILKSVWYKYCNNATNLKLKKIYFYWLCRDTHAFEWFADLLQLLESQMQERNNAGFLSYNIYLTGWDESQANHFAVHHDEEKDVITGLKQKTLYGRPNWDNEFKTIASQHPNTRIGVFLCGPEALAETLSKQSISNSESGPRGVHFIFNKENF
Streptavidin (Streptomyces avidinii), sequence (P22629 whole entry, looked up): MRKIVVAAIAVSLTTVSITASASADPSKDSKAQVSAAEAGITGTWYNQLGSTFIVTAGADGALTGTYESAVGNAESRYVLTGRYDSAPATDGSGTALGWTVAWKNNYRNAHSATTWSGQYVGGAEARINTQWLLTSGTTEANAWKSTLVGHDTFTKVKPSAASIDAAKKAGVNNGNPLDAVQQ
NADPH oxidase 4 (Homo sapiens), sequence (Q9NPH5 whole entry, looked up): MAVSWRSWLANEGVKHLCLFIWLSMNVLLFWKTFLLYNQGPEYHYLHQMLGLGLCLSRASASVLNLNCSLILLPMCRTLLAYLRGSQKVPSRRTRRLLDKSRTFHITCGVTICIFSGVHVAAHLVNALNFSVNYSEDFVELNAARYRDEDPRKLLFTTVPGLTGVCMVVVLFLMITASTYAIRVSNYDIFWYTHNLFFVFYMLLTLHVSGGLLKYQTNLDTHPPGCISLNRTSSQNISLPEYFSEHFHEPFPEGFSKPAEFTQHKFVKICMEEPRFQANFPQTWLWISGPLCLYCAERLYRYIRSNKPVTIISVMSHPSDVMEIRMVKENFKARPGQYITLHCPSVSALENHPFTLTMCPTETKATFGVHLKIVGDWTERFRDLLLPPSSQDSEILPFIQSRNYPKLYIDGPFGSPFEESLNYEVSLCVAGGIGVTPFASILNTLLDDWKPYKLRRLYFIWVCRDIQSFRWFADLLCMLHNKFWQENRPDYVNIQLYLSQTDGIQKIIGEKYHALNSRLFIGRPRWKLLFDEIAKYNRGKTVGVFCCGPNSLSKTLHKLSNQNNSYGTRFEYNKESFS
Torsin-1A (Homo sapiens), sequence (O14656 whole entry, looked up): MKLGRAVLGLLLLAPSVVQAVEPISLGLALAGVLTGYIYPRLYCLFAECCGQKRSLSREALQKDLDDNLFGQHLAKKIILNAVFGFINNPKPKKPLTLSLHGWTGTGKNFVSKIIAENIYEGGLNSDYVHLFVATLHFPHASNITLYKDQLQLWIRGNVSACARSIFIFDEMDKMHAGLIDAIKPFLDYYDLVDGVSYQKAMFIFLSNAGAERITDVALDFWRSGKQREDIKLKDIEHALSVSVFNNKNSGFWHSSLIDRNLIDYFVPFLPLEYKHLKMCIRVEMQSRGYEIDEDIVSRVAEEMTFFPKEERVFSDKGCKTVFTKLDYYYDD
NADPH oxidase 5 (Homo sapiens), sequence (Q96PH1 whole entry, looked up): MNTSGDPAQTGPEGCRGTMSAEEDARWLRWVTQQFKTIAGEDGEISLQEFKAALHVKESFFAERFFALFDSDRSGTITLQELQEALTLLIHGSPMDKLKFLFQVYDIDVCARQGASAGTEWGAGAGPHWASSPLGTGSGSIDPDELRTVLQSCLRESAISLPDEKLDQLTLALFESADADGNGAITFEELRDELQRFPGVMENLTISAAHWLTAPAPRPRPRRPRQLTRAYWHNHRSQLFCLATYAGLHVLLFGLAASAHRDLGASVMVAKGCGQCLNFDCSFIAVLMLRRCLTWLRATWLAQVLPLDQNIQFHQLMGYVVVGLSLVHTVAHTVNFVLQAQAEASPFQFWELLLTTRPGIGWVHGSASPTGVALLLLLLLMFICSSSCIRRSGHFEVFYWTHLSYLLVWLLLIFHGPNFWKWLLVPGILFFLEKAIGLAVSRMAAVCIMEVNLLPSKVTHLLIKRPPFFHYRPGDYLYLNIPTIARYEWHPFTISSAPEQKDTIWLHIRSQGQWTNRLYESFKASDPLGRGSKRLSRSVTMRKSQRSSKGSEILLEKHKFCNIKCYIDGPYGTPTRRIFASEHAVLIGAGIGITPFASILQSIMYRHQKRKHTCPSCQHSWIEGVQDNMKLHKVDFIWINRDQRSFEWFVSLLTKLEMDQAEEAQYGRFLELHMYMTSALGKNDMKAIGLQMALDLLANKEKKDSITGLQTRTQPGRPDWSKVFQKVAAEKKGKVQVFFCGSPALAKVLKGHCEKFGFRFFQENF

For the compound `CC(C)N1CC=CC23O[C@@H]4/C=C\CCCOC(=O)C4[C@H]2C(=O)N(CCCO)[C@@H]3C1=O` (stereo not given in full), the composite z-score in [1] was -0.059; in [5], -1.1; in assay [6], -0.176; in assay [7], -0.934; in assay [8], 0.367; in assay [9], -0.102. For the same compound, the composite z-score in assay [11] worked out at 0.236. Further, the z-score in [2] is -0.354 (inactive); in [3] it was 0.191 (inactive); in [4] it was -0.256 (inactive); in assay [10], 1.71 (inactive); in assay [12], 0.245 (inactive); in [13], 0.0014 (inactive). In addition, the z-score was 1.1 (inactive) in [14]; -0.083 (inactive) in [15]; -0.108 in assay [16]; 1.58 (inactive) in assay [17]; -1.85 (inactive) in [18]; 2.19 in assay [19]. Further, in [20], the z-score is 1.02.

On to `NCCCCCCNC(=O)[C@@H]1C[C@@H]2C(=O)N[C@@H](Cc3ccccc3)C(=O)N2[C@@H]1c1ccc(O)cc1`, for which the composite z-score came to 0.0167 in [1]; 0.91 in assay [5]; 0.229 in [6]; 0.104 in [7]; 0.416 in [8]; 0.507 in assay [9]. The composite z-score in assay [11] is 0.443. In addition, the z-score in assay [2] is -0.136 (inactive); in assay [3], 1.52 (inactive); in [4] it was -1.12 (inactive); in assay [10] it was 0.717 (inactive); in [12], 3.47 (inactive); in [13] it was 0.374 (inactive). Further, the z-score was -6.59 (inactive) in assay [14]; 0.276 (inactive) in assay [15]; -0.118 in assay [16]; 1.18 (inactive) in assay [17]; 1.3 (inactive) in assay [18]; 0.846 in assay [19]. Further, the z-score in assay [20] was 0.987.

As for `CCOC(=O)C[C@H]1[C@H](OC(=O)c2ccc(-c3ccccc3)cc2)[C@@H](NC(=O)c2ccccc2)c2cc(OCCCO)ccc2N1C(=O)c1ccccc1`, the composite z-score in assay [1] stood at 0.15; in assay [5], 0.0439; in assay [6], 0.105; in assay [7] it was 0.217; in [8], 0.792; in assay [9], 0.082. Further, the composite z-score in assay [11] is 0.167. The z-score in assay [2] is -2.94 (inactive); in assay [3], 0.251 (inactive); in [4] it was -0.843 (inactive); in assay [10], 2.36 (inactive); in assay [12], 0.788 (inactive); in assay [13], -0.846 (inactive). Moreover, the z-score in assay [14] was -0.0889 (inactive); in assay [15] it was -1.09 (inactive); in assay [16], 1.58; in assay [17], 2.09 (inactive); in assay [18], 1.32 (inactive); in [19], 3.5. The z-score in assay [20] is 0.769.

In the case of `C=C(CCCC)/C(=C/C[C@H](OC(=O)c1ccncc1)c1ccc(CO)o1)c1cnc2ccccc2c1`, the composite z-score in assay [1] was 0.216; in assay [5] it was 0.783; in assay [6], 0.212; in [7], 0.378; in [8], 0.324; in [9] it was 1.95. Besides, the composite z-score in [11] was 0.301. For the same compound, the z-score in assay [2] was -0.807 (inactive); in assay [3], 3.77 (inactive); in assay [4], -1.24 (inactive); in [10] it was 0.822 (inactive); in [12] it was 7.89 (inactive); in assay [13], -0.0845 (inactive). Also, the z-score is 1.04 (inactive) in assay [14]; -1.01 (inactive) in assay [15]; -0.367 in assay [16]; 2.49 (inactive) in assay [17]; 1.15 (inactive) in assay [18]; 0.737 in assay [19]. For the same compound, the z-score in [20] is 0.942.

For the compound `COc1ccc([Si](C)(C)[C@H]2[C@H](CCO)O[C@@]3(C(=O)N(Cc4ccc(N5C(=O)c6cccc7cccc5c67)cc4)c4ccccc43)[C@@H]2C)cc1`, the composite z-score in assay [1] was -0.158; in assay [5], 0.338; in assay [6] it was -0.101; in assay [7], -0.294; in assay [8], -0.124; in assay [9] it was -0.0681. Moreover, the composite z-score in assay [11] is -0.147. Further, the z-score is -6.16 (inactive) in [2]; 0.399 (inactive) in assay [3]; -1.05 (inactive) in [4]; 1.19 (inactive) in [10]; 3.64 (inactive) in assay [12]; 2.29 (inactive) in [13]. Moreover, the z-score in assay [14] is -0.273 (inactive); in assay [15], 1.23 (inactive); in assay [16] it was 1.63; in assay [17], 0.469 (inactive); in assay [18], 0.821 (inactive); in [19], 0.378. Besides, in [20], the z-score was -1.02.
